PubChem BioAssay (NCI)
Compounds without any hit were thinned out: in the full panel of roughly 83,000, 20% have a hit.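 Interpretation: 100, growth as untreated; towards 0, rising growth inhibition; 0, no net growth; 0 to -100, cell death. Compounds scoring below 10 were considered active.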 The source made the active and inactive calls.

system: NCI/ADR-RES ovarian; test: NCI-60 one-dose screen, 48 h (100 = growth as untreated, 0 = no growth, -100 = all killed); conditions: 10 µM unless noted

SMILES | growth
CCOC(=O)CCC[P+](c1ccccc1)(c1ccccc1)c1ccccc1 | 105% (inactive)
CC1(C)CC[C@]2(C(=O)O)CC[C@]3(C)C(=CC[C@@H]4[C@@]5(C)C/C(=C/c6cccnc6)[C@H](O)C(C)(C)[C@@H]5CC[C@]43C)[C@@H]2C1 | 3.8% [100 µM] (active)
CCC(Br)(CC)C(=O)c1ccc(OCC(=O)O)c(Cl)c1Cl | 99.1% (inactive)
C#C[C@]1(O)CC[C@H]2[C@@H]3CC=C4c5nc(Nc6ccccc6[N+](=O)[O-])sc5CC[C@]4(C)[C@H]3CC[C@@]21C | 75.8% (inactive)
O=C(N/N=C\c1cc(Cl)ccc1O)N/N=C/c1cc(Cl)ccc1O | 16% (inactive)
C=C(C)[C@@H]1CC[C@]2(C(=O)NCCNCCNC(=O)OC(C)(C)C)CC[C@]3(C)[C@H](CC[C@@H]4[C@@]5(C)CCC(=O)C(C)(C)[C@@H]5CC[C@]43C)[C@@H]12 | 52.2% [100 µM] (inactive)
Cc1cc(C)c(O)c(CNCCCNCc2cc(C)cc(C)c2O)c1 | 72.5% (inactive)
O=C(Nc1ccc(C(=O)/C=C/c2ccc(N3CCOCC3)cc2)cc1)Nc1ccc([N+](=O)[O-])cc1 | 98.5% (inactive)
C[C@H]1[C@H](C)CC[C@]2(C(=O)N3CCN(C)CC3)CC[C@]3(C)C(=CC[C@@H]4[C@@]5(C)C/C(=C/c6ccco6)C(=O)C(C)(C)[C@@H]5CC[C@]43C)[C@H]12 | 37.9% [100 µM] (inactive)
Nc1nc(Cl)c2ncn(Cc3cc4c(cc3I)OCO4)c2n1 | 58% (inactive)
CC1(C)OC2[C@@H](CNC(=O)NC(=O)NC(=O)CI)O[C@@H](n3cnc4c(NC(=O)Nc5ccccc5)ncnc43)[C@H]2O1 (some centres undefined) | 84.6% (inactive)
Fc1cc2[nH]ncc2c2c3c(c(-c4cn[nH]c4C(F)(F)F)nc12)C1CCC3C1 (centres undefined) | 55.7% (inactive)
CC1Cc2c(Cl)ncnc2N(C)c2ccccc21 (centres undefined) | 16.6% (inactive)
C=C(C)[C@@H]1CC[C@]2(COCCCN)CC[C@]3(C)[C@H](CC[C@@H]4[C@@](C)(CCCNCCCN)[C@H](C(=C)C)CC[C@]43C)[C@@H]12 | -53.6% [100 µM] (active)
CCCCCCSc1ncnc2nc[nH]c12 | 91.3% (inactive)
C[C@@H]1C[C@H]2C(=O)O[C@@H](C)[C@H](NC(=O)[C@H](Cc3cc(F)cc(F)c3)NC(=O)Nc3ccc(C4CC4)cc3F)C(=O)N3CCC[C@H]3C(=O)N3CCCC[C@H]3C(=O)N[C@@H](C)C(=O)N2C1 | 14.9% (inactive)
O=[N+]([O-])c1ccc(O)c(-c2nc3ccccc3s2)c1 | 82.8% (inactive)
COc1cc2c(cc1OC(C)=O)C(=O)CCCC2 | 97.7% (inactive)
COc1ccc(CC(C#N)c2ccc(Cl)cc2)cc1 (centres undefined) | 42.5% (inactive)
COc1ccc(N(c2nc(-c3ccc([N+](=O)[O-])cc3)cs2)C(C)C)cc1 | 86.2% (inactive)
C=C(C)[C@@H]1CC[C@]2(C)[C@H](CC[C@@H]3[C@@H]([C@@](C)(O)CCC=C(C)C)CC[C@]32C)[C@@]1(C)CCC(=O)O | 6.42% [100 µM] (active)
CCOc1ccc(S(=O)(=O)Nc2ccc3c(c2)N(S(=O)(=O)CC)CCC3)cc1 | 89.9% (inactive)
Cc1cnc(N)nc1OCCNC(=O)c1cccc(-c2ccc(S(=O)(=O)Nc3ccc4c(c3)N(C(=O)C3CC3)CCC4)cc2)c1 | 102% (inactive)
Fc1cc2[nH]ncc2c2c3c(c(-c4cn[nH]c4)nc12)CCCC3 | 34.7% (inactive)
